Screening data from PubChem.
CYP2C19 inh: inhibitors of human CYP2C19; P33261; CYP2C19 Supersomes, luciferin-H EGE luminescence, 30 min; inhibition, % at 5 µM; 96,000 tested, 21% active; AID 778;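 active = CYP2C19 inhibition above a set limit at 5 µM in the primary screen, cut at about 50% in these data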;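 note: plate controls were negative control wells for no effect and 2.5 mM tranylcypromine positive control for full effect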
Target sequence (P33261 whole entry, looked up): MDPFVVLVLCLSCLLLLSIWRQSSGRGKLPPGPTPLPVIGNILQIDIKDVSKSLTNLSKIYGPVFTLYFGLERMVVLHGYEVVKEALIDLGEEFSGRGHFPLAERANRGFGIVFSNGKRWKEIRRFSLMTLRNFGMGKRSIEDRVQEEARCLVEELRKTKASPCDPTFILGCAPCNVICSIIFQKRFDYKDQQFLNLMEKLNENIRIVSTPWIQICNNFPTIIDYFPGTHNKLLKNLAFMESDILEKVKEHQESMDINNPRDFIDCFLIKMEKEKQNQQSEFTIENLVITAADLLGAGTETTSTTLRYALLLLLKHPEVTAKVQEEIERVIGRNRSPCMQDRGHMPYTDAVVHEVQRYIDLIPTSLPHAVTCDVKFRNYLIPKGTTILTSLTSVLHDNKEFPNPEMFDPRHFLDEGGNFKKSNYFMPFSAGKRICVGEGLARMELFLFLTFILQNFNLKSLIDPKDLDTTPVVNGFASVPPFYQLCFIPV
CYP2C19 act: cytochrome P450 2C19 (human) activation. P33261. recombinant CYP2C19, luciferin-H EGE luminescence; stronger effect = higher value; 0 = fully inhibited enzyme, 1 = untreated enzyme. activation factor at 5 µM. 96,000 tested, under 10 active. AID 1025;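 active = activation factor of at least 2 at 5 µM in the primary screen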;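 note: 0 = wells with 2.5 mM tranylcypromine and 1 = vehicle-only wells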
Measles CPE: protection of cells from measles virus | Measles virus-infected cells, CPE protection, absorbance | protection (pct of control), % at 4 µM | 140,000 tested, 1.5% active | AID 841; in the data active = protection mostly above about 24%, no sharp cut-off; inactive = mostly below about 26%
CYP2C9 activ: activators of human CYP2C9; 96,000 tested, 1.4% active; activation factor at 5 µM; recombinant CYP2C9, luciferin-H conversion, luminescence; stronger effect = higher value; factor 1 = untreated enzyme, 0 = blocked;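 active = activation factor of 2 or more for CYP2C9 at a 5 µM dose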;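 note: 0 = sulfaphenazole-blocked wells and 1 = vehicle-only wells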
CYP2C9 inh: human CYP2C9 inhibition; CYP2C9 Supersomes, luciferin-H conversion, luminescence; inhibition, % at 5 µM; 96,000 tested, 20% active; AID 777;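 active = blocking of liver enzyme CYP2C9 beyond about 50% at 5 µM, limit read from the data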
Starred values were filed as active, the others as inactive; · = no result shown. A selection: hits, their analogues and other compounds. The true share with any hit is near 22%.

SMILES	CYP2C19 inh	CYP2C19 act	Measles CPE	CYP2C9 activ	CYP2C9 inh
O=C(CSc1nnnn1C1CCCC1)N1CCN(C(=O)c2ccco2)CC1	1	1	7	0.9	9
CCC(C)C(=O)Nc1ccc(OC)cc1[N+](=O)[O-] (centres undefined)	·	·	6	·	·
CCOc1ccc(NC(=O)c2cnc3scc(C)n3c2=O)cc1	-13	1.1	·	2.8*	-180
Cc1cc(C(=O)NC(C)c2ccncc2)cs1 (centres undefined)	39	0.6	9	0.6	44
CC(C)C(=O)NC(=S)Nc1ccc(S(=O)(=O)N(C)Cc2ccccc2)cc1	40	0.6	2	0.4	55*
COc1ccc(C(c2nnnn2Cc2cccs2)N2CCC(C(N)=O)CC2)c(OC)c1 (centres undefined)	12	0.9	14	0.8	18
CCOc1ccc(C/C(N)=N/n2cnnc2)cc1	-7	1.1	5	1.1	-7
O=C(Cc1ccc(-n2cccc2)cc1)NC1CCCCC1	55*	0.4	6	0.3	69*
O=S1(=O)N=C(N(CCO)/N=C/C=C/c2ccccc2)c2ccccc21	·	·	10	·	·
Cc1ccc(Cn2nc(C)c3cc(C(=O)OCC(N)=O)sc32)cc1	0	1	4	0.7	31
CCOC(=O)c1c(NC(=O)CSc2nc3ccccc3s2)sc(C)c1C	28	0.7	8	0.3	65*
COc1ccc(N(CC(=O)Nc2nccs2)S(=O)(=O)c2c(C)nn(C)c2C)cc1	58*	0.4	6	0.4	64*
C/C(N)=C(/C#N)C(=O)COC(=O)COc1ccc(Cl)cc1C	21	0.8	14	1	4
CCOC(=O)C1CCCN(c2nnnn2-c2ccccc2)C1 (centres undefined)	81*	0.2	6	0.6	39
Clc1ccc(C(c2nnnn2C2CCCCC2)N(Cc2cccnc2)Cc2ccco2)cc1 (centres undefined)	·	·	13	·	·
Cc1ccc(C)c(N2C(=O)c3ccc(C(=O)OCC(=O)c4c(N)n(C)c(=O)n(C)c4=O)cc3C2=O)c1	·	·	11	·	·
N=c1c2c(-c3ccccc3)c(-c3ccccc3)n(Cc3ccco3)c2ncn1Cc1ccccc1	26	0.7	10	0.8	19
c1ccc(-c2ccccc2OCCn2cncn2)cc1	97*	0	6	1.8	-80
COc1ccccc1OCCNC(=O)c1cccs1	92*	0.1	21	0.5	52*
CC(C)CNC(=O)COC(=O)c1cc(Cl)cc(Cl)c1N	66*	0.3	20	1.9	-94
O=C(Nc1ccccc1N1CCOCC1)c1cccc([N+](=O)[O-])c1	·	·	13	·	·
Cc1cc(C(F)F)nn1CC(=O)NCc1ccccc1F	·	·	10	·	·
O=C(c1cn(CC(=O)N2CCCC2)c2ccccc12)C1CCCCC1	54*	0.5	·	0.5	50*
COC(=O)[C@@]1(Cc2ccc(OC)cc2)[C@H]2c3cc(C(=O)N4CCCC4)n(Cc4ccc(C)o4)c3C[C@H]2CN1C(=O)c1ccccc1	·	·	9	·	·
COc1ccc2c3c(c(=O)oc2c1OCC(N)=O)CCCC3	11	0.9	14	2.5*	-145
SMILES	CYP2C19 inh	CYP2C19 act	Measles CPE	CYP2C9 activ	CYP2C9 inh
CCc1ccc(NC(=O)c2ccc(C3SCC(=O)N3CCc3ccccc3)cc2)cc1 (centres undefined)	47	0.5	47	0.3	66*
Cc1ccc(S(=O)(=O)N(CC(=O)NC2CCCC2)c2cccc(C)c2)cc1	·	·	19	·	·
COc1ccc(C2SCC(=O)N2CC23CC4CC(CC(C4)C2)C3)cc1 (centres undefined)	-6	1.1	23	0.9	15
Cc1cccc(NC(=O)COC(=O)Cc2cccc(C(F)(F)F)c2)c1C	·	·	7	·	·
CC(OC(=O)c1ccccc1NS(=O)(=O)c1cccc(N)c1)C(=O)N(C)Cc1ccccc1 (centres undefined)	·	·	30	·	·
CCOc1ccc(NC(=O)C2=C(C)C(=O)OC23CCC(C)CC3)cc1 (centres undefined)	90*	0.1	7	0.3	69*
CCCNC(=O)CSc1nc(-c2cccs2)cc(C(F)(F)F)n1	68*	0.3	5	0.2	77*
COc1ccc(S(=O)(=O)Nc2nnc(CC(C)C)s2)cc1	-2	1	11	0.4	63*
CCc1ccc(S(=O)(=O)N2CC(=O)Nc3ccccc32)cc1	74*	0.3	4	1.7	-68
CCOc1ccc2[nH]c(=O)c(C(c3nnnn3Cc3ccco3)N3CCCC(C)C3)cc2c1 (centres undefined)	96*	0	6	0.2	79*
Cc1cnc(NC(=O)CSc2nc3ccccc3s2)s1	24	0.8	8	1	1
COC(=O)c1ccc(NC(=O)CN(c2ccc(C)cc2)S(=O)(=O)c2c(C)nn(C)c2C)cc1	14	0.9	12	0.7	26
O=C(c1cc(-c2cccs2)on1)N1CCc2ccccc2C1	·	·	7	·	·
COc1ccc(NC(=S)NC(NC(C)=O)C(Cl)(Cl)Cl)c([N+](=O)[O-])c1 (centres undefined)	·	·	36	·	·
CCOC(=O)c1[nH]c(COC(=O)CCCOc2ccccc2)c(C(=O)OCC)c1C	45	0.6	·	0.2	80*
COc1cc(NC(=O)c2cccs2)c(OC)cc1NC(=O)CCn1nnc2ccccc21	28	0.7	5	0.5	46
C=CCNC(=O)C1=NOC(CNC(=O)c2c(-c3ccccc3Cl)noc2C)C1 (centres undefined)	3	1	21	1	0
CCOc1ccc(-c2nc(-c3ccncc3)no2)cc1OCC	45	0.5	16	0.4	63*
COc1ccccc1NC(=O)NCc1ccc2c(c1)OCO2	54*	0.5	7	1.1	-6
CC1CCN(C(=O)CSc2nc3ccccc3s2)CC1	57*	0.4	1	0.4	63*
COc1ccc(CS(=O)(=O)/C(Cl)=C(/Cl)C(=O)Nc2ccc(OC)nc2)cc1	45	0.6	0	0.3	68*
COc1ccc(Cl)cc1NC(=O)CNc1ccc(F)cc1C	·	·	22	·	·
CSc1nnc(Cn2c(=O)sc3ccccc32)n1CCc1ccccc1	39	0.6	5	0.6	45
CC(C)(C)c1ccc(S(=O)(=O)N2CC(=O)Nc3ccccc32)cc1	82*	0.2	5	0.9	10
CCn1c(N2CCC(Cc3ccccc3)CC2)nc2c1c(=O)[nH]c(=O)n2C	77*	0.2	24	0.5	54*
SMILES	CYP2C19 inh	CYP2C19 act	Measles CPE	CYP2C9 activ	CYP2C9 inh
CC(=O)Nc1ccc(Oc2ncccn2)cc1	-14	1.1	·	1.1	-10
COc1cc(C2C(C#N)=C(N)Oc3n[nH]c(C)c32)ccc1OC(=O)c1ccccc1 (centres undefined)	-7	1.1	16	0.9	9
Cc1cc(NC(=O)Cn2c(C)nc3ccccc3c2=O)ccc1Br	38	0.6	4	0.4	60*
Cc1ccc(C2=[N+]([O-])C3(CCCCC/C3=N\NC(N)=O)N(O)C2(C)C)o1 (centres undefined)	1	1	1	1	0
Cn1c2ccccc2c(=O)n2c(=O)c3ccccc3cc12	68*	0.3	4	0.4	56*
COc1nc(NC(C)(C)C)nc(Oc2ccc(=O)n(-c3ccccc3)n2)n1	42	0.6	13	0.4	56*
CCCCCCC1C(C#N)=C(N)OC2=C1C(=O)CCC2 (centres undefined)	73*	0.3	4	0.2	75*
CCOc1ccc2oc(-c3ccccc3)c(C(=O)N3CCN(CCO)CC3)c2c1	40	0.6	6	0.2	82*
